The values below come from PubChem BioAssay (NCI).

Assay in all cases: NCI-60 one-dose screen, 48 h (100 = growth as untreated, 0 = no growth, -100 = all killed)
Assay [1] concerns SK-MEL-2 melanoma. Conditions: 10 µM unless noted.
For assay [2], the system named is EKVX NSCLC. Conditions: 10 µM unless noted.
The test system of assay [3] is SN12C renal. The settings on record: 10 µM unless noted.
In assay [4] the test system is UO-31 renal. Conditions: 10 µM unless noted.
In assay [5] the test system is TK-10 renal. The settings on record: 10 µM unless noted.
Assay [6] deals with ACHN renal. Conditions: 10 µM unless noted.
For assay [7], the system named is CAKI-1 renal. Conditions: 10 µM unless noted.
For assay [8], the system named is A498 renal. The settings on record: 10 µM unless noted.
For assay [9], the system named is CCRF-CEM leukemia. Conditions: 10 µM unless noted.
In assay [10] the test system is MOLT-4 leukemia. The settings on record: 10 µM unless noted.
Assay [11] concerns SR leukemia. The settings on record: 10 µM unless noted.
Assay [12] relates to RPMI-8226 leukemia. Conditions: 10 µM unless noted.
For assay [13], the system named is OVCAR-8 ovarian. The settings on record: 10 µM unless noted.
Assay [14] concerns OVCAR-5 ovarian. Conditions: 10 µM unless noted.
The test system of assay [15] is OVCAR-4 ovarian. Conditions: 10 µM unless noted.
The test system of assay [16] is SK-OV-3 ovarian. Conditions: 10 µM unless noted.
Assay [17] deals with IGROV1 ovarian. The settings on record: 10 µM unless noted.
The test system of assay [18] is OVCAR-3 ovarian. The settings on record: 10 µM unless noted.
The test system of assay [19] is HS 578T breast. The settings on record: 10 µM.
The test system of assay [20] is NCI/ADR-RES ovarian. The settings on record: 10 µM unless noted.

Structures are written as SMILES. This is part of a sample that, as a whole, favours compounds with a hit. Of some 83,000 tested, about 20% had one in any assay.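 Step 1: grow cells in 96-well plates. Step 2: add test compound at a single concentration. Step 3: incubate 48 h. Step 4: record percent growth.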 Unmarked numbers belong to inactive results. Activity calls are given as the source filed them. Rule for the calls: active = growth percent below 10; inactive = the rest.

In the case of `CNCc1cccc2c1OCCOCCOCCC(C)S(=O)(=O)c1ccc(cc1)-c1cnc(N)c(n1)C(=O)N2` (stereo not given), the growth in assay [1] was 75.2%; in assay [2] it was 52.3%; in assay [3], 45.9%; in [4], 44.4%; in assay [5], 66.8%; in [6], 18.9%. Moreover, the growth in [7] is 18.6%; in assay [8], 6.01% (active); in assay [9] it was 2.12% (active); in assay [10], 16.4%; in assay [11], -19.2% (active); in [12] it was 54.8%. The growth in assay [13] is 2.48% (active); in assay [14], 115%; in assay [15] it was 75.5%; in [16], 23.2%; in assay [17], 28.2%; in [18] it was 25.7%. Moreover, the growth is 0.126% (active) in assay [19] and 91.6% in assay [20].
Turning to `CN(C)c1ccc(C(c2ccccc2)c2ccc(N(C)C)cc2)cc1`, the growth in assay [1] was 89.1%; in assay [2], 102%; in assay [3], 92.6%; in assay [4], 62.1%; in assay [5], 122%; in assay [6] it was 97.9%. Also, the growth in [7] was 93.1%; in [8], 107%; in assay [9], 99.2%; in assay [10], 85.7%; in [11], 68.2%; in assay [12], 57.4%. The growth in assay [13] was 90.9%; in assay [14] it was 94%; in [15] it was 99.8%; in [16], 106%; in assay [17] it was 113%; in assay [18] it was 94.9%. The growth in [19] is 98.8%; in [20], 85%.
For the molecule `CCN(CC)CCCC(C)Nc1cnc(C(=O)Nc2cc(C)cc3cccnc23)cn1` (stereo not given), the growth in [1] was 104%; in assay [2], 77.8%; in [3], 77.9%; in assay [4] it was 63.3%; in assay [5], 86.9%; in [6], 77.9%. Also, the growth in assay [7] is 93.4%; in assay [8], 70.3%; in assay [9] it was 54.2%; in assay [10] it was 46.5%; in assay [11], 81.9%; in assay [12] it was 78%. Besides, the growth in assay [13] is 86.9%; in assay [14], 97.6%; in assay [15], 58.8%; in assay [16], 104%; in [17] it was 68.7%; in assay [18], 20.5%. For the same molecule, the growth in assay [19] is 79.9%; in assay [20], 92.7%.
In the case of `N[C@@H](CO)C(=O)O`, the growth in assay [1] is 116%; in assay [2] it was 84.3%; in [3] it was 101%; in [4] it was 83.4%; in assay [5], 125%; in assay [6] it was 107%. Moreover, the growth is 91.2% in assay [7]; 85.3% in [8]; 94.8% in [9]; 101% in [10]; 103% in [11]; 96.9% in [12]. For the same molecule, the growth in assay [13] is 99.8%; in assay [14], 104%; in [15], 109%; in assay [16], 111%; in [17] it was 110%; in [18], 98.4%. The figures for the growth in [19] and in assay [20] were 117% and 95.4%, respectively.
In the case of `COc1cc(Cn2c(-c3ccccc3)cc3c2-c2oncc2CC3)cc(OC)c1OC`, the growth in assay [1] was 31.4%; in assay [2] it was 38.3%; in assay [3], 49.3%; in [4], 4.35% (active); in assay [5], 47.1%; in assay [6] it was 48.2%. The growth in [7] is 0% (active); in assay [8], 2.81% (active); in assay [9] it was 16.9%; in [10], 14.1%; in [11], 8.51% (active); in assay [12], 40.5%. Besides, the growth in assay [13] was 34.2%; in assay [14] it was 69.1%; in assay [15] it was 54.8%; in assay [16], 13%; in assay [17], 18.4%; in assay [18], -44.3% (active). For the same molecule, the growth in assay [19] is -1.69% (active); in assay [20], 4.65% (active).
In the case of `COc1ccc2[nH]cc(/C=C3\C(=O)Nc4ccccc43)c2c1`, the growth in assay [1] was 12.6%; in assay [2] it was 49%; in assay [3], 49.5%; in [4] it was -14.7% (active); in assay [5], 53%; in assay [6] it was 34.6%. For the same molecule, the growth in assay [7] is -0.757% (active); in assay [8], 40.5%; in [9], 14%; in assay [10], 1.26% (active); in [11], 2.21% (active); in assay [12], 31.3%. The growth in assay [13] was 31.9%; in assay [14], 52.9%; in assay [15], 54.6%; in assay [16] it was 38.9%; in assay [17], -21.9% (active); in assay [18], 35.5%. Further, the growth in [19] is 33.2%; in assay [20], 23.1%.
With `O=C(NNC(=S)Nc1ccccc1)c1ccc(Nc2ncnc3c2cnn3-c2cccc(Br)c2)cc1`, the growth in assay [1] is 105%; in assay [2], 105%; in [3], 96.1%; in assay [4], 82.3%; in assay [5], 106%; in assay [6] it was 106%. Besides, the growth in assay [7] was 93.4%; in [8], 102%; in assay [9], 108%; in [10] it was 104%; in assay [11] it was 115%; in assay [12], 110%. Besides, the growth is 110% in assay [13]; 105% in assay [14]; 106% in [15]; 101% in assay [16]; 107% in [17]; 107% in [18]. The growth in [19] and in [20] was 105% in each case.
Turning to `COc1cccc(CC(C)=C(c2ccc(OCCCN(C)C)cc2)c2ccc(OCCCN(C)C)cc2)c1`, the growth in [1] is -76.5% (active); in [2] it was -83.9% (active); in assay [3], -84.7% (active); in [4] it was -97.8% (active); in assay [5] it was -93% (active); in assay [6] it was -98.3% (active). The growth in assay [7] is -97.7% (active); in assay [8] it was 18.6%; in assay [9] it was -53.3% (active); in [10] it was -61.4% (active); in [11], -49.1% (active); in assay [12], -53.9% (active). The growth in assay [13] is -78.7% (active); in assay [14] it was -86.5% (active); in assay [15], -22.2% (active); in assay [16], -88.6% (active); in assay [17] it was -82.6% (active); in assay [18] it was -89.9% (active). Also, the values for the growth in assay [19] and in assay [20] were -41.4% (active) and -70% (active), respectively.
